Source: PubChem BioAssay (National Center for Advancing Translational Sciences (NCATS))
Most compounds without a hit are left out; they make up all but 1.7% or so of the library.
IDH1 R132H inh: qHTS for Inhibitors of mutant isocitrate dehydrogenase 1 (IDH1): qHTS | 390,000 tested, 0.093% active | AID 602179, 2012 | IDH1-R132H enzyme, NADPH consumption, diaphorase/resazurin fluorescence | Potency, µM (highest dose often 76.6 µM), for inactives: at the highest dose activity change, negative = inhibition, most hits filed as inhibitors; note: % is set by controls: 0 for no effect and ±100 for the full control effect; nearly all actives have a fitted effect of over 65% in size
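IDH1-R132H (0.5 ug/mL dispensed) in pH 7.5 Tris buffer was preincubated 30 min with compound, then given a substrate mix of 0.016 mM NADPH and 2 mM alpha-KG for 80 min at room temperature; remaining NADPH was read by diaphorase/resazurin fluorescence.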
12-LOX inh: Primary qHTS assay for inhibitors of human arachidonate 12S-lipoxygenase (ALOX12): Round 2; 580,000 tested, 1.1% active; Potency, µM (top dose mostly 108 µM), for inactives: at the top dose activity change, negative = inhibition, usual class: inhibitors; purified 12hLO, xylenol orange hydroperoxide absorbance; Polyunsaturated fatty acid lipoxygenase ALOX12 (Homo sapiens), P18054; note: % is set by controls: 0 for no effect and ±100 for the full control effect
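Purified human 12hLO (150 nM final) in 25 mM Hepes, 0.01% Triton X-100, pH 7.0 was preincubated 15 min at room temperature with compound. Then 40 uM arachidonic acid was added, 30 min. Hydroperoxide was read by Fe-XO absorbance ratio 573/405 nm.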
Apoferritin bind: qHTS Assay for Identification of Novel General Anesthetics; apoferritin/1-aminoanthracene competitive binding, fluorescence; 350,000 tested, 0.074% active; AID 485281, 2010; Ferritin light chain (Equus caballus), P02791; Potency, µM (doses to about 77.5 µM), for inactives: at the top dose activity change, negative = displacement, hits mostly inhibitors; note: % is set by controls: 0 for no effect and ±100 for the full control effect; nearly all actives have a fitted effect of over 20% in size
Target sequence (P02791 2-175 limits assumed): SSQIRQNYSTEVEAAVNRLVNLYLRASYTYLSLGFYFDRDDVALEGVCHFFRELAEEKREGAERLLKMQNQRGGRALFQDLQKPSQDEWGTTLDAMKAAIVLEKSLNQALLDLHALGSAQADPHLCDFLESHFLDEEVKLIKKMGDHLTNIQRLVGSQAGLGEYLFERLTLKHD
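Horse-spleen apoferritin (10 uM) in 50% saturated 1-aminoanthracene in PBS was incubated 10 min at room temperature with compound. Fluorescence (ex 380, em 535 nm) was normalized to free and bound 1-AMA, with concentration-response fitted by a four-parameter Hill equation.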
TrxR1 inh: qHTS Assay for Inhibitors of Mammalian Selenoprotein Thioredoxin Reductase 1 (TrxR1): qHTS; Thioredoxin reductase 1, cytoplasmic (Rattus norvegicus), O89049; recombinant rTrxR1, NADPH fluorescence consumption, selenite substrate; Potency, µM (top dose mostly 114 µM), without a hit: top-dose activity change, negative = inhibition, usual class: inhibitors; 390,000 tested, 1% active; note: % is set by controls: 0 for no effect and ±100 for the full control effect; nearly all actives have a fitted effect of over 65% in size
Target sequence (O89049 whole entry, looked up): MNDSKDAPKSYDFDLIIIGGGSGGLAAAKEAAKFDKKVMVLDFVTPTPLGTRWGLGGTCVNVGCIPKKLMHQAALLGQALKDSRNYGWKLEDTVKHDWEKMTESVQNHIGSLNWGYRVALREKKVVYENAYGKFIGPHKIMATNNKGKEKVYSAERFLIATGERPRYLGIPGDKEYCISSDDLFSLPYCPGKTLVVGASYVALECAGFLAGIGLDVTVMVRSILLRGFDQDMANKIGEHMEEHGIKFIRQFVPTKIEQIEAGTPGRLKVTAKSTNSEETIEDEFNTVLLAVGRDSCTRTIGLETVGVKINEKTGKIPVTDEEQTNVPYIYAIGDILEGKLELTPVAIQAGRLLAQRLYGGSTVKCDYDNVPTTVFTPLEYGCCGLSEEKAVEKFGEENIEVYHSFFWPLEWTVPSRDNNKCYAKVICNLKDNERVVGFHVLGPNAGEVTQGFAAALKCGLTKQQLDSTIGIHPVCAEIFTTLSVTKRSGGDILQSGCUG
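Rat TrxR1 (90 nM in the dispensed reagent) was pre-reduced with 400 uM NADPH for 5 min at room temperature, then incubated with compound for 15 min. After 400 uM selenite was added, NADPH fluorescence (Ex 340/Em 450 nm) was followed for 8 min.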
TrxR1 substrate: qHTS Assay for Substrates of Mammalian Selenoprotein Thioredoxin Reductase 1 (TrxR1): qHTS. purified TrxR1 substrate turnover, NADPH consumption readout. Thioredoxin reductase 1, cytoplasmic (Rattus norvegicus), O89049. Potency, µM (series often up to 114 µM), for the others: at the top dose activity change, negative = substrate turnover. AID 588456, 2011. 390,000 tested, 0.01% active; note: % is set by controls: 0 for no effect and ±100 for the full control effect; nearly all actives have a fitted effect of over 50% in size
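Rat TrxR1, dispensed at 90 nM, was prereduced with 400 uM NADPH (final) for 5 min at ~22 deg C, then incubated with compound 15 min before 400 uM selenite. A first-read NADPH fluorescence drop versus no-compound background flagged substrates.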
GRP78 ERSR act: qHTS for Inducers of the Endoplasmic Reticulum Stress Response (ERSR) in Human Glioma: qHTS; U87-MG GRP78 promoter luciferase reporter, 16 h; Potency, µM, for inactives: at the top dose activation, usual class: activators; 420,000 tested, 0.02% active; AID 602332, 2012; note: series mostly up to about 76 µM; % of control where 0% means no effect; nearly all actives have a fitted effect of over 35% in size
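Stably transfected U87-MG glioma cells carrying a GRP78-based luciferase sensor; 16 h compound incubation. Luminescence end-point read 10 min after Bright-Glo addition at room temperature.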
* marks the source's active call; other numbers are inactive results; ? = inconclusive; / = no result shown; ! = not active in a repeat; [ ] = remark or other dose. Calls come from the whole dose curve; as a rule, active = well fitted curve in the direction sought with a large enough effect; inconclusive = small, poorly fitted or top-dose-only effect, or another doubt; inactive = no such curve, though single readings can be large; an effect the other way counts as inactive or inconclusive. Potency is the fitted concentration of half-maximal effect.

SMILES	IDH1 R132H inh	12-LOX inh	Apoferritin bind	TrxR1 inh	TrxR1 substrate	GRP78 ERSR act
O=C(COC(=O)c1cccs1)c1ccccc1	5%	0%	?	-2%[57.1 µM]	7%[57.1 µM]	-3%
COc1ccc(NC(=O)Cc2ccc(Cl)c(Cl)c2)cn1	8%	274%	-11%	16%[57.1 µM]	-9%	0%
CCOC(=O)C1=C(CCl)NC(=O)NC1c1ccc2c(c1)OCO2 (centres undefined)	-9%	?	-4%	11µM*	3%	7%
S=C(Nc1nc2c(s1)CCCC2)NC1CC1	-1%	45µM*	?	?	-4%	11%
Nc1ncnc2c(C3OC(CO)C(O)C3O)c[nH]c12 (centres undefined)	2%	11%	/	12%[11.4 µM]	12%[57.1 µM]	-7%
CCOC(=O)C1=C(CN2CCSCC2)NC(=O)NC1c1ccc2c(c1)OCO2 (centres undefined)	3%	-4%	-13%	4%	-5%	-2%
O=C(CNC(=O)c1ccc2c(c1)OCO2)N/N=C(Br)/C=C/c1ccccc1	0%	-3%	7.1µM*	14%[57.1 µM]	9%[57.1 µM]	-4%
COc1ccccc1NC(=S)NCCSc1ccc(C)cc1	-4%	45µM*	-9%	-12%	-7%	-1%
Cc1ccc(/C=C/C(=O)N2CC(=O)Nc3ccccc32)o1	-8%	-25%	-6%	79µM*	-10%	2%
CCOC(=O)c1c(NC(=O)C2=C(C)NC(=S)NC2c2ccc(F)cc2)sc(C)c1C (centres undefined)	0%	28µM*	52%	25%	-4%	-2%
CC(C)(C)c1csc(NC(=O)C2CC(=O)N(c3n[nH]c4cccc(F)c34)C2)n1 (centres undefined)	/	2%	/	/	/	/
Cn1cccc1CC(=O)N/N=C/C=C/c1ccco1	5%	?	-4%	50µM*	-4%	-4%
C/C(=N/Nc1ccccc1)c1ccc(Cl)s1	/	5µM*	/	/	/	/
CN(Cc1c(O)ccc2c1oc(=O)c1ccccc12)C1CCCCC1	0%	0.89µM*	0%	1%	1%	-2%
CCCCOC(=O)c1nc2ccccc2nc1Nc1cccc(OC)c1	/	6.3µM*	/	/	/	/
COC(=O)c1ccc2nc(-c3ccco3)c(Cc3ccccc3)n2c1	/	40µM*	/	/	/	11%
O=C(c1cccs1)N1CCC2(CC1)CC(N(C(=O)c1ccccc1)C1CC1)CCO2 (centres undefined)	/	27%	/	/	/	/
Cc1c(-n2nnnc2SC(C(=O)N2CCCCC2)c2ccccc2)c(=O)n(-c2ccccc2)n1C (centres undefined)	/	-1%	/	/	/	/
CCOC(=O)NC1(NC(C)C)Oc2ccccc2O1	5%	25µM*	-4%	-3%	20%	?
O=C(CCC[C@H]1NC[C@@H]2CC1CN(Cc1ccccc1)C2)N1CCCC1	/	11%	/	/	/	/
O=C(COC(=O)/C=C/c1ccc(Br)o1)Nc1ccc2[nH]c(=O)[nH]c2c1	/	-2%	/	/	/	/
COc1ccc(CCNC(=S)NC(=O)c2ccccc2)cc1OC	4%	?	?	?	6%	-1%
O=C(O)COc1ccc(/C=C2/NC(=O)NC2=O)cc1Cl	/	-48%	/	/	/	/
COc1cccc(CN2CC(C(=O)NCCc3ccc(C)o3)CCC2=O)c1 (centres undefined)	-1%	-13%	-7%	20µM*	7%	-2%
CN1CC(=O)N(c2ccccc2)Cc2c(NCCO)ncnc21	/	31%[176 µM]	/	/	/	/
SMILES	IDH1 R132H inh	12-LOX inh	Apoferritin bind	TrxR1 inh	TrxR1 substrate	GRP78 ERSR act
COc1ccc(N(CC(=O)NCc2ccccc2Cl)S(=O)(=O)c2c(C)[nH]c(=O)[nH]c2=O)cc1	-6%	-29%	-3%	15%	6%	-1%
COc1ccc(C(C)=O)cc1CN(C)C	-6%	0%	-6%	8.9µM*	3%	-7%
CN(C)C(=O)C1CN(C(=O)c2cc(F)ccc2F)CC12CCOCC2 (centres undefined)	/	58%	/	/	/	/
CCCC(=O)N1CCN(c2ccc(NC(=S)NC(=O)c3cccc(C)c3)cc2)CC1	-2%	16µM*	-10%	?	-10%	-6%
CCc1c(C(=O)N2CCc3c(c(C(=O)O)nn3CC3CC3)C2)csc1C	/	35µM*	/	/	/	/
Cc1ccc(C)c(C(=O)Cn2ncc(Cl)c(Cl)c2=O)c1	7%	-15%	?	?	1%	-13%
CCc1nc(N2CCN(C(C)=O)CC2)c2c3c(sc2n1)CC(C(C)(C)C)CC3 (centres undefined)	?	12%	-5%	-8%	-7%	-2%
CN(C)CCCN(C(=O)c1ccc2c(c1)OCCO2)c1nc2ccc(Cl)cc2s1	/	45µM*	-8%	/	/	/
O=C(CCC(=O)c1ccc(F)cc1)OCc1nnc(-c2ccc([N+](=O)[O-])cc2)o1	5%	-5%	/	50µM*	-12%	-2%
C=CCNC(=O)C1CCCN(Cc2cccnc2)CCC(=O)NCC1 (centres undefined)	/	65%	/	/	/	/
O=Cc1cc2ccccc2cc1O	/	/	/	26%	5%	-2%
COc1ccc(/C=C/C(=O)NC(=S)NNC(=O)c2c(-c3ccccc3)noc2C)cc1	2%	?	-5%	6%	5%	4%
CCOc1ccc(C(=S)NC2CCCCC2)cc1OCC	16%	35µM*	-21%	-1%	-5%	2%
CC1(C)Cc2c(C#N)c(N3CCN(C(=O)c4ccccc4Cl)CC3)nc(-c3ccco3)c2CS1	-2%	8%	?	13µM*	24%[57.1 µM]	-1%
CCN(CC)C(=O)CC(c1ccccc1)c1ccco1 (centres undefined)	3%	-11%	-15%	?	2%	-3%
O=C(c1ccc(F)cc1)N(c1ccccc1F)C(CCc1ccccc1)c1nc2ccccc2[nH]1 (centres undefined)	/	5µM*	/	/	/	/
O=C1C(=C(I)I)c2ccccc2-c2ccccc21	20%	5.6µM*	/	0.89µM*	-29%[57.1 µM]	-14%
CCCN1CC2(CCN(Cc3nc(C(=O)O)co3)CC2)CC1C(=O)O (centres undefined)	/	-2%	/	/	/	/
O=C(Cc1cccc(Cl)c1)N1CCC(Oc2ncccc2C(=O)N2CCCCC2)C1 (centres undefined)	/	33%	/	/	/	/
